According to PubChem BioAssay AID463173 (ICCB-Longwood Screening Facility, Harvard Medical School, 2010):
Among all 52,000 compounds or so, about 4,300 (8.3%) were called active. Cut-off read from the data, not from the text of the source: active = survival mostly below about 52% (no sharp cut-off); inactive = mostly above about 56%. Many of the other results were omitted from the sample, so actives are more common in it than they were.

Each compound was assayed on DeltatarO mutant (assay: S. aureus survival, RN4220 and DeltatarO strains – OD600, teichoic acid synthesis inhibitors, primary screen (AID 463173)). Conditions: S. aureus RN4220 wild type/DeltatarO growth, OD600, 18 h, stronger effect = lower value, screened at 18.75 µg/mL (by protocol).
For `Cc1cc(C)c(CSc2nnc(C)n3c2cc2occc23)c(C)c1`, the survival was 40% (active). In the case of `Cc1ccc(-n2ncc3c(NCC(C)C)ncnc32)c(C)c1`, the survival is reported as 37% (active). With `Cc1ccc(C(=O)NCc2ccccc2)cc1NC(=O)c1nsc2ccccc12` the survival was 84% (inactive). With `CCN(CC)CCCNC(=O)CCc1c(C)nc2c(c1C)c(=O)n(C)c(=O)n2C` the survival was 96% (inactive). For `CCc1ccccc1NC(=O)Cn1nnc2sc3c(c2c1=O)CCC(C(C)(C)C)C3` (configuration not stated), the survival was 47% (active). In the case of `COc1ccc(C)c2sc(NC(=O)c3ccc(S(=O)(=O)N4CCCC4)cc3)nc12`, the survival is reported as 101% (inactive). In the case of `Cc1cccc(Nc2nc3nonc3nc2Nc2cccc(C)c2C)c1C`, the survival is reported as 66% (inactive). `CCN1CCN(c2cc(C)c3cc(NC(=O)c4ccccc4F)ccc3n2)CC1` was tested, and the survival was 43% (active). In the case of `CCOc1ccccc1NC(=O)Cn1nnc2sc(-c3ccccc3)cc2c1=O`, the survival is reported as 39% (active). In the case of `CC(C)c1ccc(OCC(=O)Nc2c(C(=O)c3ccc(F)cc3)oc3ccccc23)cc1`, the survival is reported as 65% (active). For `CCN(CC)c1ccc(NC(=O)C(Cc2ccccc2)NS(=O)(=O)c2ccc(Br)s2)c(C)c1` (configuration not stated), the survival was 117% (inactive). `CCc1ccccc1Nc1nc2cc(Cl)c(Cl)cc2nc1-n1nc(C)cc1C` was tested, and the survival was 89% (inactive). `Cc1cc(NC(=O)c2ccccc2Cl)ccc1NC(=O)c1ccccc1` was tested, and the survival was 77% (inactive). `Cc1cc(C)c(NC(=O)Cn2c(=O)n(-c3cccc(C(F)(F)F)c3)c(=O)c3c(C)c(C)sc32)c(C)c1` was tested, and the survival was 92% (inactive). `O=C1CC(c2ccccc2)Sc2nc(-c3ccc(F)cc3)nn21` (configuration not stated) was tested, and the survival was 81% (inactive). `CCN(CC)C(NC(=O)c1ccccc1)C(=O)c1ccccc1` (configuration not stated) was tested, and the survival was 85% (inactive). `CC1CCC(NC(=O)CCc2cn(Cc3ccc(F)cc3)c3ccccc23)CC1` (configuration not stated) was tested, and the survival was 60% (inactive). In the case of `COc1ccc2oc(=O)c(-c3nnc(-c4ccc(C)cc4)o3)cc2c1`, the survival is reported as 138% (inactive). For `Cc1ccc(Cn2cc(CCC(=O)NCc3ccccc3F)c3ccccc32)cc1`, the survival was 77% (inactive). For `O=C(NCCc1ccc(Cl)cc1)c1ccc(CS(=O)Cc2cccc(Cl)c2)o1` (configuration not stated), the survival was 38% (active). In the case of `COc1ccc(CCC(=O)NC2CC(=O)N(c3cccc(F)c3)C2)cc1` (configuration not stated), the survival is reported as 113% (inactive). In the case of `CC1C(=O)N2CCCc3cc(S(=O)(=O)N4CCC(C(N)=O)CC4)cc1c32` (configuration not stated), the survival is reported as 0% (active). `COCCNC(=O)C1CCN(Cc2cc3ccccc3n2Cc2ccc(C)cc2)CC1` was tested, and the survival was 99% (inactive). With `CC(=O)N1CCc2cc(S(=O)(=O)NC(CC(C)C)C(=O)Nc3ccc(C(C)C)cc3)ccc21` (configuration not stated) the survival was 61% (inactive). For `Cc1nc(N2CCCC2)c2c(C(=O)N3CCN(c4ccccc4)CC3)c(C)oc2n1`, the survival was 81% (inactive). In the case of `CCOC(=O)C1CC1c1ccccc1` (configuration not stated), the survival is reported as 81% (inactive). For `C#CCn1c(C2CC(=O)N(c3ccc(OCC)cc3)C2)nc2ccccc21` (configuration not stated), the survival was 62% (inactive). With `CCc1c(C)c2ccc(O)c(CN3CCN(c4ccccc4)CC3)c2oc1=O` the survival was 56% (active). In the case of `COc1ccc(NC(=O)NC2COc3ccccc3C2)c(OC)c1` (configuration not stated), the survival is reported as 98% (inactive). With `Cc1cc(C)cc(-n2c(SCC(=O)Nc3ccc4c(c3)OCCO4)nc3c([nH]c4ccccc43)c2=O)c1` the survival was 126% (inactive). `CCOc1ccc(CNC(=O)CCCn2c(=O)c3cccn3c3ccccc32)cc1` was tested, and the survival was 55% (inactive). With `COC(=O)c1c(NC(=O)c2c(OC)cccc2OC)sc2c1CCCC2` the survival was 13% (active). For `COc1ccc(-c2noc(CSc3nnc(C)n3-c3ccc(C)cc3)n2)cc1OC`, the survival was 59% (inactive). `CC(=O)N1CCCc2cc(S(=O)(=O)N3CCC(C(=O)NCCC(C)C)CC3)ccc21` was tested, and the survival was 91% (inactive). With `O=C(CN1C(=O)CCSc2ccc(S(=O)(=O)N3CCCC3)cc21)Nc1cccc(F)c1` the survival was 72% (inactive). `COCCNC(=O)CCc1c(C)n(C)c2cc(-c3cc(OC)c(OC)c(OC)c3)nn2c1=O` was tested, and the survival was 25% (active). For `CCOc1ccc(-n2nc(CO)c(C(=O)NCC(c3ccccc3)c3ccccc3)n2)cc1`, the survival was 48% (inactive). In the case of `Cc1ccc(C(C)C)c(OCC(=O)NCC2(N(C)C)CCCCC2)c1`, the survival is reported as 95% (inactive). In the case of `O=C(Nc1cccc(Cl)c1Cl)c1cc2nc(-c3ccc(Cl)cc3)cc(C(F)(F)F)n2n1`, the survival is reported as 93% (inactive). With `O=C(/C=C/c1cn(CC(O)CN2CCCCCC2)c2ccccc12)c1ccccc1` (configuration not stated) the survival was 49% (inactive). `COCCN(Cc1ccco1)C(=O)c1cc2c(Cl)nc3ccc(C)cc3c2s1` was tested, and the survival was 92% (inactive). For `Cc1nc2c(C(=O)NCc3ccccc3Cl)c[nH]n2c(=O)c1Cc1cccc(Cl)c1`, the survival was -16% (active). In the case of `CCCCN(CCCC)CCNC(=O)c1cn(CC)c2ccc(S(=O)(=O)N(C)C3CCCCC3)cc2c1=O`, the survival is reported as 144% (inactive). In the case of `Fc1ccc(-n2ncc3c(NCCC4=CCCCC4)ncnc32)cc1`, the survival is reported as 83% (inactive). With `O=C(CSc1nc(-c2cccc(F)c2)[nH]c1-c1ccccc1)Nc1ccc2c(c1)OCCO2` the survival was 94% (inactive). `Cc1ccc2oc(-c3cc(NC(=O)c4ccco4)ccc3Cl)nc2c1` was tested, and the survival was 0% (active). `COc1cccc(CNC(=O)Cn2c(=O)ccc3cc(S(=O)(=O)N4CCC(C)CC4)ccc32)c1` was tested, and the survival was 99% (inactive). In the case of `Cc1nn(-c2ccccc2)c2c1N(CCCC(=O)NCc1ccccc1)C(=O)CS2`, the survival is reported as 99% (inactive). With `CCCCOc1ccc(C(=O)Nc2cccc(-c3nc4ccccc4o3)c2C)cc1` the survival was 76% (inactive). With `COc1ccc(OCCn2c(C)nc3cc(C)c(C)cc32)cc1` the survival was 57% (inactive). `Cc1ccccc1Nc1c(-c2ccncc2)nc2ccc(Cl)cn12` was tested, and the survival was 118% (inactive). For `CCCNC(=O)CSc1nc2nc(C)c(Cc3ccccc3Cl)c(C)n2n1`, the survival was 60% (inactive). With `CCn1c(=O)c2cc(C(=O)Nc3cccc(C(F)(F)F)c3)sc2c2ccccc21` the survival was 84% (inactive). `CCOC(=O)c1ccc2oc(=O)n(Cc3ccccc3)c2c1` was tested, and the survival was 83% (inactive). `CN(C)C(=O)c1ccc2c(c1)N(CC(=O)NCc1ccc(F)cc1)C(=O)C1CCCCN21` (configuration not stated) was tested, and the survival was 74% (inactive). `CN1C(=O)c2cccc3c(S(=O)(=O)Nc4cccc(C(=O)O)c4)ccc1c23` was tested, and the survival was 74% (inactive). In the case of `CC(C)Sc1nc2sc3c(c2c(=O)n1Cc1ccccc1)CCCC3`, the survival is reported as 13% (active). For `CCc1ccc(-n2nc(C)c3c(C)cc(=O)n(CC(=O)Nc4cc(Cl)ccc4OC)c32)cc1`, the survival was 52% (active). In the case of `Cc1ccc2sc(N3CCN(C(=O)CCS(=O)(=O)c4ccc(Cl)cc4)CC3)nc2c1C`, the survival is reported as 64% (inactive). `CC1=C(C(=O)Nc2ccc(C)cc2C)C(c2ccccc2)n2ncc(C(=O)Nc3ccccc3)c2N1` (configuration not stated) was tested, and the survival was 58% (inactive). In the case of `CC(C)NC(=O)C1CCN(C(=O)N2CC(C)Oc3ccccc32)CC1` (configuration not stated), the survival is reported as 72% (inactive). With `CCOc1ccccc1CNc1nc2nc(C)cc(C)n2n1` the survival was 97% (inactive). For `COc1cc2c(cc1NC(=O)COc1ccc(Br)cc1)oc1ccccc12`, the survival was 72% (inactive). In the case of `CCCC(=O)NCCc1ccc(F)cc1`, the survival is reported as 119% (inactive). In the case of `Cc1cc(C)cc(NC(=O)C(=O)NCC(c2cccnc2)N2CCOCC2)c1` (configuration not stated), the survival is reported as 107% (inactive). With `COc1cc2nc(NCc3ccccc3)n3nc(-c4ccccc4)nc3c2cc1OC` the survival was 47% (active). In the case of `Cc1ccc(Cl)cc1NC(=O)c1oc2ccc(S(=O)(=O)N3CCCCC3)cc2c1C`, the survival is reported as 74% (inactive).
